# Values without a mark were called inactive. Results filed as inconclusive are left out. Activity calls are given as the source filed them. Unless noted, calls come from the whole dose curve; as a rule, active = well fitted curve in either direction with a large enough effect (not every such curve was filed as active); inconclusive = small, poorly fitted or top-dose-only effect, or another doubt; inactive = flat fitted curve, though single readings scatter.
# Legend:
# [1] = target: Lysosomal acid glucosylceramidase (Homo sapiens) (UniProt P04062); experiment: Glucocerebrosidase-p2 (AID 348; in the data active = potency below about 10 µM; note: potency is the fitted concentration of half-maximal effect); settings: purified GBA, blue fluorogenic substrate, 40 min
# Sequence of Lysosomal acid glucosylceramidase (Homo sapiens) (P04062 whole entry, looked up): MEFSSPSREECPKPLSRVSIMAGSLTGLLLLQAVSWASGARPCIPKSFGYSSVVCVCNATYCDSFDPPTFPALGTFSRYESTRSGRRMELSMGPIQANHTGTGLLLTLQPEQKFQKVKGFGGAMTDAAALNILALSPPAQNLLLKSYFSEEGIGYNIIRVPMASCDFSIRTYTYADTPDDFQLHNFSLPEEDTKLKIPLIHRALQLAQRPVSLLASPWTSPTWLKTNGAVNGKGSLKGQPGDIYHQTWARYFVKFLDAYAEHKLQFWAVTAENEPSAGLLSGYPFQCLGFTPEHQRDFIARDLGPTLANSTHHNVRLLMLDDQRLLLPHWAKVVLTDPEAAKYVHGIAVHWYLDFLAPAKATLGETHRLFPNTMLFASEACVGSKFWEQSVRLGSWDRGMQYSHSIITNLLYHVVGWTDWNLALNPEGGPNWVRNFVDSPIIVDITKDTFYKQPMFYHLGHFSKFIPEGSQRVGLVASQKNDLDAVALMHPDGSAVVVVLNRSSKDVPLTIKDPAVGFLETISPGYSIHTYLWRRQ
# Summary of the method: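 Normal human glucocerebrosidase (0.2 nM) with blue fluorogenic substrate (80 uM final) in citrate/phosphate pH 5.9 with 10mM sodium taurocholate, 0.01% tween-20; 40 min RT, NaOH/glycine stop; fluorescence Ex 365/Em 440; AC50 from a titration from 0.6 nM upwards.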
# [2] = AP1 Signaling Pathway (AID 357); settings: ME-180 AP-1-bla reporter, EGF-induced, beta-lactamase ratio, 5 h; at 7.69 µM (top of the series) unless noted;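 note: ME-180 reporter cells stimulated with EGF at its EC50 level; % is set by controls: 0 for no effect and ±100 for the full control effect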
# Summary of the method: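 Titration-series screen for positive or negative modulators of EC50 EGF-induced signaling in ME-180 cells carrying an AP-1-driven beta-lactamase reporter. After 5 hours at 37 degrees Celsius, CCF4 460nm/530nm emission ratio gave %Activity; AC50 values derived.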
# [3] = target: Cytochrome P450 1A2 (Homo sapiens) (UniProt P05177); experiment: p450-cyp1a2 (AID 410; calls by dose curve; note: potency is the fitted concentration of half-maximal effect;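 for activity change, negative = inhibition: -100% = full effect of reference inhibitor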); settings: recombinant CYP1A2, luciferin-ME demethylation, luminescence; series mostly up to 57 µM
# Sequence of Cytochrome P450 1A2 (Homo sapiens) (P05177 whole entry, looked up): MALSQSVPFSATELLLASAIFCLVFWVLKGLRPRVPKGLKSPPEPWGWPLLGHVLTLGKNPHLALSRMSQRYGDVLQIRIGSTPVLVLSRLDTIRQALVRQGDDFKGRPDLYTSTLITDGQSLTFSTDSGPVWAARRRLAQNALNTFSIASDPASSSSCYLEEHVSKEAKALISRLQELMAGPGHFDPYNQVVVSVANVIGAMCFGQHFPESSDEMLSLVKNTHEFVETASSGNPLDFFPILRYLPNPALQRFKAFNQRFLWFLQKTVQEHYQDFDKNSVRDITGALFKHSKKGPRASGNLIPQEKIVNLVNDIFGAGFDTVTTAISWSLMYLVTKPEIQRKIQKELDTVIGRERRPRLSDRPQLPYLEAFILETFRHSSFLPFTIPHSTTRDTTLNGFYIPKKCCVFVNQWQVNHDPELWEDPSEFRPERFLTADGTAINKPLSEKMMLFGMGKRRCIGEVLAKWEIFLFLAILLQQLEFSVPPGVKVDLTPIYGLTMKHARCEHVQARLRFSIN
# Summary of the method: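 Luminescent demethylation readout: Luciferin-ME (100uM, equal to Km) turned over by 20nM CYP1A2 for 60 min at room temperature after NADPH regeneration addition, following 10 min compound preincubation. Normalization used 57 uM furafylline as full inhibition.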
# [4] = NFAT Signaling Pathway (AID 444); settings: Jurkat NFAT-bla M1, carbachol, beta-lactamase ratio, 5 h; at 7.69 µM (top of the series) unless noted;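 note: carbachol stimulus at about its EC50 of 1 µM final; % is set by controls: 0 for no effect and ±100 for the full control effect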
# Summary of the method: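 Jurkat cells with NFAT-driven β-lactamase reporter and co-expressed M1 receptor, stimulated with carbachol (final 1 uM, ~EC50), compound titration, 5 h at 37 °C. CCF4 loaded 1 h at RT; 460/530 nm ratio gave %activity and AC50.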
# [5] = Stat Signaling Pathway (AID 446); settings: ME-180 (cervical carcinoma) SIE beta-lactamase reporter, IL-6 stimulated, 5 h; at 7.69 µM (top of the series) unless noted;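 note: ME-180 cervical cancer cells given 40 pM IL-6 alongside compound; SIE-controlled beta-lactamase reporter measured as 460/530 nm FRET emission ratio; % is set by controls: 0 for no effect and ±100 for the full control effect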
# Summary of the method: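 Emission at 460 and 530 nm (excitation 405 nm) reports SIE-controlled beta-lactamase in ME-180 cells. Cells received compound with 40 pM IL-6 for 5 hrs at 37 C; data scaled between 300 pM IL-6 and 125 nM JAK-inhibitor controls.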
# [6] = target: Glucocorticoid receptor (Homo sapiens) (UniProt P04150); experiment: GR-EFC Redistribution (AID 451; calls by dose curve; note: potency is the fitted concentration of half-maximal effect); settings: CHO-K1 GR-EFC translocation, beta-gal luminescence, 2 h
# Sequence of Glucocorticoid receptor (Homo sapiens) (P04150 whole entry, looked up, the tested form may be a part): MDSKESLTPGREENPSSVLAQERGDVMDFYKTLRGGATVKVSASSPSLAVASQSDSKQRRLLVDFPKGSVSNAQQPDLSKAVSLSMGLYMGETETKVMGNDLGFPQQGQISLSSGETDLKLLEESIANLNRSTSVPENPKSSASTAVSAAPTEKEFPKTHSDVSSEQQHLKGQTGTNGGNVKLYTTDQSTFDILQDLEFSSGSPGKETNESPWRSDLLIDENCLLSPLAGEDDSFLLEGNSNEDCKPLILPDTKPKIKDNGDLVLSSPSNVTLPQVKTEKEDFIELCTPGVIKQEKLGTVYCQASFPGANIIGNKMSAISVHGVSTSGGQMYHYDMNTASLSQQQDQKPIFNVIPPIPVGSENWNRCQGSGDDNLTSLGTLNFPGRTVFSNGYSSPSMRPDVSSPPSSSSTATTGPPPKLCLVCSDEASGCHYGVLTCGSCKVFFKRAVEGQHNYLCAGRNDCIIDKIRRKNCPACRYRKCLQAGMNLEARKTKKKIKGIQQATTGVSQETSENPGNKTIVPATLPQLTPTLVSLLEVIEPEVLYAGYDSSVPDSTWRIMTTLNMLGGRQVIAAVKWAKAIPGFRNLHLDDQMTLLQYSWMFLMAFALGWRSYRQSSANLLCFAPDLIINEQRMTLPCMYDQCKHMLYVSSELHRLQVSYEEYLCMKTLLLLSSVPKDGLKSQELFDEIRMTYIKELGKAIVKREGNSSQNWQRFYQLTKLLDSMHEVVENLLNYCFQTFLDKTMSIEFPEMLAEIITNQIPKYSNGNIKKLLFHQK
# Summary of the method: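 CHO-K1 cells expressing nuclear EA and GR-ED fragments of b-gal; compounds titrated up to 46 uM final, 2 h at 37 C. GR nuclear translocation read as complemented b-gal luminescence after 1 h RT detection.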
# [7] = target: Mitogen-activated protein kinase 10 (Mus musculus) (UniProt Q61831); experiment: JNK3 AlphaScreen Assay (AID 530); settings: JNK3 lysate, c-Jun phosphorylation; series mostly up to 57.1 µM;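 note: kinase came from lysate of stimulated human HepG2 cells; signal reports phosphorylation of biotinylated GST-cJun 1-79 at Ser73 with 10 µM ATP; % is set by controls: 0 for no effect and ±100 for the full control effect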
# Summary of the method: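 Activity was read by AlphaScreen after JNK3-containing HepG2 lysate (cytokine pre-activated) phosphorylated biotinylated GST-cJun with 10 uM ATP at room temperature. Phospho-Ser73 cJun antibody with Protein-A acceptor beads provided detection.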
# [8] = target: 3',5'-cyclic-AMP phosphodiesterase 4B (Homo sapiens) (UniProt Q07343); experiment: qHTS Assay for Inhibitors of PDE-IV (AID 607; active = well fitted activation curve with a large enough effect in the main read-out, with a control signal flat, not every such curve was filed as active; note: % of control where 0% means no effect); settings: HEK293 ACTOne CNG channel cells, membrane potential fluorescence; series mostly up to 22.9 µM
# Sequence of 3',5'-cyclic-AMP phosphodiesterase 4B (Homo sapiens) (Q07343 whole entry, looked up): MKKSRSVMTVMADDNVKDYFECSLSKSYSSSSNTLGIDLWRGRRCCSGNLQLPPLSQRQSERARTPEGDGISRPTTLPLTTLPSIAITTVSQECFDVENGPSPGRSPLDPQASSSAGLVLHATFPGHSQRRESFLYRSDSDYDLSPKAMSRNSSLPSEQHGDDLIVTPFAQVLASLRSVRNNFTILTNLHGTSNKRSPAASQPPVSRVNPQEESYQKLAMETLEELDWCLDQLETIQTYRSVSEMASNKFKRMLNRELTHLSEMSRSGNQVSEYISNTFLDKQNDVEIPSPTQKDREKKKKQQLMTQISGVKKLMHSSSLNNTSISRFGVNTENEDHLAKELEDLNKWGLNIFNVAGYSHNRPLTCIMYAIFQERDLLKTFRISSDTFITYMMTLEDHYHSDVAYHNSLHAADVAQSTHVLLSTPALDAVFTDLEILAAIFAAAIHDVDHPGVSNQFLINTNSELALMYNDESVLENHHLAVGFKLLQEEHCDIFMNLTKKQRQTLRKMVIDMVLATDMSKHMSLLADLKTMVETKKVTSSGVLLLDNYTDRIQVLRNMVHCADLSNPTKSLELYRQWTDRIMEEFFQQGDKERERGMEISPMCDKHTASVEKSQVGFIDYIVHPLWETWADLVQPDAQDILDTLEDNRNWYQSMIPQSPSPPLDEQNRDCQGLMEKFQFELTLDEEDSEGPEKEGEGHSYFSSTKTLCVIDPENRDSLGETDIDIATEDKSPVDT
# Summary of the method: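 The readout is membrane depolarisation from a cAMP-sensing CNG channel, detected with a potential dye at ex 535/em 590. Cells were HEK293-derived (endogenous PDE-IV) at 1000 cells/well, titrated up to 22.9 uM final.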
# [9] = target: Cytochrome P450 3A4 (Homo sapiens) (UniProt P08684); experiment: qHTS Assay for Activators of Cytochrome P450 3A4 (AID 885; active = well fitted curve in the direction sought with a large enough effect; an effect the other way counts as inactive or inconclusive; note: nearly all actives have a fitted effect of over 65% in size; note: potency is the fitted concentration of half-maximal effect); settings: recombinant CYP3A4, Luciferin-PPXE luminescence, 60 min; series mostly up to 57.1 µM
# Sequence of Cytochrome P450 3A4 (Homo sapiens) (P08684 whole entry, looked up): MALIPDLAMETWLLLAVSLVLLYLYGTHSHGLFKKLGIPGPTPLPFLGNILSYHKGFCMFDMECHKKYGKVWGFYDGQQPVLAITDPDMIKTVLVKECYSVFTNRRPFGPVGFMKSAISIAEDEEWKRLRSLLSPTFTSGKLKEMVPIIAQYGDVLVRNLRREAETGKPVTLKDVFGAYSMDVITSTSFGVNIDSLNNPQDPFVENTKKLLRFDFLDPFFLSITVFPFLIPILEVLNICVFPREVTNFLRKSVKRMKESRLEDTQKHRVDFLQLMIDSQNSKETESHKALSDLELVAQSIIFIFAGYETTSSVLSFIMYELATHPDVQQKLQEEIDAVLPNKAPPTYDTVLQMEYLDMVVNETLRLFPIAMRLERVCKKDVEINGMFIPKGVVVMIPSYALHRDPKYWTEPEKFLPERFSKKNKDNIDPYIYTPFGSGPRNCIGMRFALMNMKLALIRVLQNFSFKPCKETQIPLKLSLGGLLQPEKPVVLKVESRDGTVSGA
# Summary of the method: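 Activators are scored by enhanced luminescence from CYP3A4 conversion of luciferin-PPXE (25uM, equal to KM) to luciferin, after 60 min at RT with an NADPH-regenerating system.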
# [10] = Primary qHTS for small molecule stabilizers of the endoplasmic reticulum resident proteome: Secreted ER Calcium Modulated Protein (SERCaMP) assay (AID 1508630; active = well fitted curve in the direction sought with a large enough effect; an effect the other way counts as inactive or inconclusive; note: % is set by controls: 0 for no effect and ±100 for the full control effect); settings: SH-SY5Y GLuc-SERCaMP (Gaussia luciferase released on ER calcium loss) secretion, thapsigargin, luminescence; series mostly up to 38.4 µM
# Summary of the method: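 The SH-SY5Y reporter protocol was run at 3 concentrations up to 38.3 uM (primary) or 11 concentrations (follow-up): 16 h compound, 100 nM thapsigargin for 4 h, then extracellular luciferase luminescence.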
# [11] = target: Cytochrome P450 2C19 (Homo sapiens) (UniProt P33261); experiment: qHTS Assay for Inhibitors and Substrates of Cytochrome P450 2C19 (AID 899; active = well fitted curve in the direction sought with a large enough effect; an effect the other way counts as inactive or inconclusive; note: potency is the fitted concentration of half-maximal effect; nearly all actives have a fitted effect of over 60% in size); settings: recombinant CYP2C19, luciferin-H EGE luminescence; series mostly up to 57.1 µM
# Sequence of Cytochrome P450 2C19 (Homo sapiens) (P33261 whole entry, looked up): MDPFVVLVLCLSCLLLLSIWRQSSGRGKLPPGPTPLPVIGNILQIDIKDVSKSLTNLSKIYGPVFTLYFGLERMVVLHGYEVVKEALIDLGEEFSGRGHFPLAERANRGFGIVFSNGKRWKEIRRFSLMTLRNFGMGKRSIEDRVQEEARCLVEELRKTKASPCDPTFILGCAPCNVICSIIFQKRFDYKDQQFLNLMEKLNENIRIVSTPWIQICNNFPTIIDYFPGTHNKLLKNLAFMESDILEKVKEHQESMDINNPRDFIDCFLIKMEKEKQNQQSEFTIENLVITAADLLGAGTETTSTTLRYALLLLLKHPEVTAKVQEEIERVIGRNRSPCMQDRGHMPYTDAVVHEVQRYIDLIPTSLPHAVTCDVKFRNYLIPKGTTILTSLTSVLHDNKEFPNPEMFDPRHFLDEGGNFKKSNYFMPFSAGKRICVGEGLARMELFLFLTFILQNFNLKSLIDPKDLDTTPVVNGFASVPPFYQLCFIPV
# Summary of the method: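 Luminescent read-out of luciferin formed from Luciferin-H EGE (10uM, equal to KM). Enzyme 5nM in 50mM KPO4; compound added, 10 min at 37C, then NADPH regenerating system for 60 min at 37C. Full inhibition defined by 57uM ketoconazole.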
# [12] = target: Cytochrome P450 3A4 (Homo sapiens) (UniProt P08684); experiment: qHTS Assay for Inhibitors and Substrates of Cytochrome P450 3A4 (AID 884; active = well fitted curve in the direction sought with a large enough effect; an effect the other way counts as inactive or inconclusive; note: nearly all actives have a fitted effect of over 50% in size; note: potency is the fitted concentration of half-maximal effect); settings: recombinant CYP3A4, Luciferin-PPXE luminescence; series mostly up to 57.1 µM
# Summary of the method: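 Luminescent readout of luciferin produced by CYP3A4 (20 nM) dealkylation of Luciferin-PPXE, 25 uM (its KM). NADPH-driven reaction ran 60 min at RT after 10 min compound preincubation; data scaled to 57 uM ketoconazole as 100% inhibition.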
# [13] = target: Cytochrome P450 2D6 (Homo sapiens) (UniProt P10635); experiment: qHTS Assay for Inhibitors and Substrates of Cytochrome P450 2D6 (AID 891; active = well fitted curve in the direction sought with a large enough effect; an effect the other way counts as inactive or inconclusive; note: potency is the fitted concentration of half-maximal effect; nearly all actives have a fitted effect of over 60% in size); settings: recombinant CYP2D6, luciferin-ME EGE luminescence; series mostly up to 57.1 µM
# Sequence of Cytochrome P450 2D6 (Homo sapiens) (P10635 whole entry, looked up): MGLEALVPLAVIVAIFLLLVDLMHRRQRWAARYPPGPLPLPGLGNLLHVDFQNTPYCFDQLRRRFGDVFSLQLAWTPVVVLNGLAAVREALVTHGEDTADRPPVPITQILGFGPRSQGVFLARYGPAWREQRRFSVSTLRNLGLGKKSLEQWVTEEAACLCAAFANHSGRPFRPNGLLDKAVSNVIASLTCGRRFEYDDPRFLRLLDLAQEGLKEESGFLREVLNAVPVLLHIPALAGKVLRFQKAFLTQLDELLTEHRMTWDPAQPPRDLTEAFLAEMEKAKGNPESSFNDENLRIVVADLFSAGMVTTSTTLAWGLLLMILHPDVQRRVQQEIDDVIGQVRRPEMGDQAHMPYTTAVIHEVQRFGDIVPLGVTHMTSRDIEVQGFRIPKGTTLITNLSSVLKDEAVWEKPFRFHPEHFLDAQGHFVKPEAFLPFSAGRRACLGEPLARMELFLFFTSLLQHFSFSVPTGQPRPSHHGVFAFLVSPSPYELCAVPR
# Summary of the method: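 Luminescent read-out of luciferin formed by 5 nM human CYP2D6 demethylating 30 uM Luciferin-ME EGE (Km level) over 60 min at room temperature after NADPH regeneration addition. Data normalized to full inhibition by 1.43 uM quinidine.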
SMILES,Potency [1] [µM],"activity change, negative = inhibition [2] [%]",Potency [3],"activity change, negative = inhibition [4] [%]","activity, negative = inhibition [5] [%]",Potency [6] [µM],Potency [7],Potency [8],Potency [9],outcome [10],Potency [11],Potency [12],Potency [13]
Cn1cccc1C(=O)N1CCC[C@@]2(CCN(Cc3nccs3)C2)C1,> 11.4,-4.63,inactive,12.5,9.2,> 46,inactive,inactive,inactive,inactive,,,
CS(=O)(=O)N1CCC[C@@]2(CCN(C(=O)Nc3cccc(C#N)c3)C2)C1,> 11.4,-2.32,inactive,9.12,1.86,> 46,inactive,inactive,inactive,inactive,,,
O=C(c1cc(C(F)(F)F)cc(C(F)(F)F)c1)N1CCC2(CC1)CN(Cc1ccncc1)C2,> 11.4,-12.2,20 µM (active),-6.5,5.6,> 46,inactive,inactive,inactive,inactive,,,
CC(=O)N1CCC2(CCCN(Cc3nccs3)C2)CC1,> 11.4,3.8,inactive,-6.07,6.5,> 46,inactive,inactive,inactive,inactive,5.01 µM (active),,
COC(=O)N1CCC2(CCCN(C(=O)Nc3ccc(OC)cc3)C2)CC1,> 11.4,-3.8,20 µM (active),-6.91,-13.9,> 46,inactive,inactive,inactive,inactive,,,
O=C(Nc1cccc(F)c1)N1CC[C@@]2(CCCN(C(=O)c3cnccn3)C2)C1,> 11.4,4.63,inactive,12.9,2.65,> 46,inactive,inactive,inactive,inactive,,,
O=C(c1cnccn1)N1CCC[C@@]2(CCN(Cc3ccncc3)C2)C1,> 11.4,-3.77,15.8 µM (active),7.13,-5.95,> 46,inactive,inactive,inactive,inactive,,,
COc1ccc(NC(=O)N2CCCC3(CCN(C(=O)c4ccc(OC)cc4)CC3)C2)cc1,> 11.4,-11.4,inactive,0.394,-3.96,> 46,inactive,inactive,inactive,inactive,,,
COc1ccc(C(=O)N2CCC3(CCN(Cc4ccncc4)CC3)CC2)cc1,> 11.4,-7.79,inactive,-24.2,11.1,> 46,inactive,inactive,inactive,inactive,,,
COC(=O)N1CCC2(CCCN(C(c3ccccc3)c3ccccc3)C2)CC1,> 11.4,11.9,15.8 µM (active),-16.3,13.3,> 46,inactive,inactive,inactive,inactive,,,
O=C(c1cccc(F)c1)N1CCC[C@@]2(CCN(c3cccc(-c4ccccc4)c3)C2)C1,> 11.4,4.68,15.8 µM (active),-14.4,-5.9,> 46,inactive,inactive,inactive,inactive,,7.94 µM (active),
COc1ccc(C(=O)N2CCC3(CC2)CCN(c2ncccn2)CC3)cc1,> 11.4,3.18,inactive,0.535,4.32,> 46,inactive,inactive,5.01 µM (active),inactive,,inactive,
COC(=O)N1CCC[C@@]2(CCN(C(=O)Nc3ccc(OC)cc3)C2)C1,> 11.4,-11,inactive,-1.85,3.7,> 46,inactive,inactive,inactive,inactive,,,
O=S(=O)(c1ccccc1)N1CCC2(CC1)CN(C(c1ccccc1)c1ccccc1)C2,> 11.4,15.1,inactive,-14.8,-6.71,> 46,inactive,inactive,3.16 µM (active),inactive,,inactive,2.51 µM (active)
O=C(c1ccco1)N1CCC2(CC1)CCN(c1ccc(-c3ccccc3)cc1)CC2,> 11.4,-1.18,inactive,17.6,-2.58,> 46,inactive,inactive,,inactive,,inactive,

# Reference: PubChem BioAssay (NCATS)
